Compound activity deposited in PubChem by National Center for Advancing Translational Sciences (NCATS).
Only some compounds are listed: those with a hit (about 21% of all), similar ones and a draw of the others.
RORgamma inh – blocks mouse ROR gamma transcriptional activity; Potency, µM (titrated, usually from 53.6 µM), actives largely listed as inhibitors; 310,000 tested, 5.4% active; P51450; Drosophila S2 Gal4-RORgamma UAS-luciferase reporter, 20 h; AID 2551; note: nearly all actives have a fitted effect of over 60% in size
Target sequence (P51450 whole entry, looked up, the tested form may be a part): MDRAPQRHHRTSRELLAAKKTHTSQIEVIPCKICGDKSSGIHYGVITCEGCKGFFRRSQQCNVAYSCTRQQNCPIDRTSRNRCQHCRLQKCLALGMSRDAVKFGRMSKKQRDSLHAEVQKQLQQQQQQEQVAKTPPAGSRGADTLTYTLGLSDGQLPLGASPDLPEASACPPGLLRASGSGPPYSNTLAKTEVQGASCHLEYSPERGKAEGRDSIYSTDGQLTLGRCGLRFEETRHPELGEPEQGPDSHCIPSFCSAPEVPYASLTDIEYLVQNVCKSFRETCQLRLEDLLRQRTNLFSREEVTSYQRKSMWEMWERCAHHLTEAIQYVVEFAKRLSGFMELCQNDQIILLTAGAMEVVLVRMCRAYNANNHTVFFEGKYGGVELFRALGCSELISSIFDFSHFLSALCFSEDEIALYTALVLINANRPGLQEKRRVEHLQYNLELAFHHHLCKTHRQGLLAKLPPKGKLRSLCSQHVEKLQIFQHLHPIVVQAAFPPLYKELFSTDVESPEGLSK
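Luciferase reporter read in Schneider cells carrying Gal4-RORγ (mouse) and UAS-Photinus luciferase; cells given compound 1 h before 700 uM copper sulfate induction, then incubated 20 h at ambient temperature.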
ELG1 DNA repair – ELG1-dependent DNA repair inhibition. HEK293T ELG1-luciferase reporter, luminescence, 16 h; DNA damage induced by 5-fluorouridine. Potency, µM (titrated, usually from 46.1 µM), most hits filed as inhibitors. 330,000 tested, 2.3% active. AID 504467; note: nearly all actives have a fitted effect of over 55% in size
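5-Fluorouridine DNA damage + compound/DMSO, 2,000 cells/well, 16 h, 37 °C/5% CO2. ONE-Glo, 30 min RT, luminescence. Readout = decrease in reporter signal.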
Gal4-VP16 FLuc – Gal4-VP16 reporter inhibition counter-screen. Drosophila S2 Gal4-VP16 UAS-luciferase, luminescence, 20 h. 310,000 tested, 3.5% active. AID 2546. Potency, µM (titrated, usually from 53.6 µM), actives largely listed as inhibitors;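 note: Gal4-VP16 expression switched on by copper sulfate through the metallothionein promoter; nearly all actives have a fitted effect of over 50% in size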
DT40 TDP1 no CPT – qHTS for Inhibitors of human tyrosyl-DNA phosphodiesterase 1 (TDP1): qHTS in cells in absence of CPT | DT40 Tdp1-/- hTDP1 cells, no CPT, ATP luminescence, 48 h | Potency, µM (titrated, usually from 46.2 µM), hits mostly inhibitors | 420,000 tested, 15% active | AID 686978, 2013; note: nearly all actives have a fitted effect of over 55% in size
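A cellular qHTS used chicken DT40 cells lacking endogenous Tdp1 but carrying stably transfected human TDP1. Compounds were applied without camptothecin, and cell growth kinetics were judged by ATP-dependent luminescence after ≥48 hr.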
DT40 TDP1 CPT – growth inhibition of DT40 Tdp1-/-;hTDP1 cells with camptothecin (screen for TDP1 inhibitors); Potency, µM (top dose mostly 46.2 µM), most hits filed as inhibitors; chicken DT40 Tdp1-/-;hTDP1 cells + 20 nM CPT, ATP luminescence, 48 h; 420,000 tested, 12% active; note: nearly all actives have a fitted effect of over 55% in size
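Chicken DT40 Tdp1-/- cells stably complemented with human TDP1 were seeded at 400 cells/well in medium containing 20 nM camptothecin, exposed to pin-transferred compounds, and grown at 37 °C for at least 48 hr. Viability was read as ATP luminescence.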
IL-1B inflam inh – inflammasome signaling inhibition, IL-1 beta readout. THP-1 LPS/ATP IL-1B secretion, AlphaLISA, 16 h; hits give low values. activity change, % at 57.5 µM. 360,000 tested, 4.7% active. AID 743279; in the data active = activity change below about -50%; inconclusive = mostly about -30% to -49%
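THP-1 cells pretreated 1 hr with compounds (up to 57.5 uM final), then stimulated with LPS (250 ng/mL final) plus ATP (1.25 mM final); secreted IL-1B measured by AlphaLISA after 16 hr, decreased signal indicating inhibition.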
A number is an active result; – = inactive; ? = inconclusive; · = not tested or not shown; [ ] = another dose, or the depositor's remark. Unless noted, calls come from the whole dose curve; as a rule, active = well fitted curve in the direction sought with a large enough effect; inconclusive = small, poorly fitted or top-dose-only effect, or another doubt; inactive = no such curve, though single readings can be large; an effect the other way counts as inactive or inconclusive.

SMILES | RORgamma inh | ELG1 DNA repair | Gal4-VP16 FLuc | DT40 TDP1 no CPT | DT40 TDP1 CPT | IL-1B inflam inh
CC(=O)CC(=O)Nc1ccc(C(N)=O)cc1 | 11µM | – | – | – | – | –
COc1cccc(NC(=S)NN2C(C)CCCC2C)c1 (configuration not stated) | 2.2µM | – | 5.6µM | – | – | –
Nc1cccc(Nc2ncnc3ccccc23)c1 | – | ? | – | – | – | –
CCOP(=O)(NC12CC3CC(CC(C3)C1)C2)NC12CC3CC(CC(C3)C1)C2 | – | – | – | ? | ? | –
COCCOC(=O)c1[nH]c2c(c1C)C(=O)CC(c1ccco1)C2 (configuration not stated) | – | – | – | 0.73µM | 1µM | –
COc1ccccc1NC(=O)Cn1c(=O)n(CC(=O)NCc2ccccc2Cl)c(=O)c2sccc21 | · | · | · | – | – | ·
O=C(CN1CCOCC1)N1CCN(S(=O)(=O)c2ccccc2)C1c1ccccc1 (configuration not stated) | – | – | – | – | – | –
Cc1ccc(C)c(NC(=S)NNC(=O)c2csc3c2CCC(C)C3)c1 (configuration not stated) | 5µM | – | – | ? | ? | ?
Nc1ccc(/C=C/c2ccnc3ccccc23)cc1[N+](=O)[O-] | · | · | · | 5µM | 10µM | ·
Cc1ccc(S(=O)(=O)CCC(=O)Nc2nc(-c3cccnc3)cs2)cc1 | – | – | – | ? | 15µM | –
C=CCn1c(=O)c(C(=O)NCc2ccc(Cl)cc2)c(O)c2ccccc21 | ? | – | ? | 23µM | ? | –
COc1cccc(CC(=O)Nc2ccc3nc(Nc4cccc(C(F)(F)F)c4)cc(C)c3c2)c1 | · | · | · | 18µM | ? | ·
CCC(C)NC(=O)Cn1c(=O)n(-c2ccc(C)cc2)c(=O)c2ccccc21 (configuration not stated) | · | · | · | – | – | ·
Cc1cccc(OCCn2c(-c3ccc(Cl)cc3)nc3ccccc3c2=O)c1 | · | · | · | – | – | ·
O=C(Nc1ccc2c(c1)OCCO2)c1cc(F)c(F)cc1Cl | · | ? | · | – | – | –
CCOc1cc(C2c3c(oc4ccc(F)cc4c3=O)C(=O)N2Cc2ccco2)ccc1O (configuration not stated) | · | · | · | – | – | ·
CN(C)CCCNc1cc(C(C)(C)C)nc2c(-c3ccccc3)cnn12 | 1.41µM | ? | 2.51µM | 16.4µM | ? | -98.0
CCCn1c(-c2ccc(F)cc2)nc2c(N3CCN(Cc4nc(OC)cc(OC)n4)CC3)nc(C)nc21 | – | · | – | · | · | ·
Cc1cc(C)c(S(=O)(=O)N2CCCc3ccccc32)c(C)c1 | ? | – | – | ? | ? | –
CC[C@H](C)[C@H](NC(=O)[C@H](CO)NC(=O)[C@H](CC(C)C)NC(=O)[C@@H]1CCCN1C(=O)[C@@H]1CCCN1C(=O)[C@H](CC(=O)O)NC(=O)[C@@H](N)CC(=O)O)C(=O)N[C@@H](CC(=O)O)C(=O)N[C@@H](CC(C)C)C(=O)N[C@H](C(=O)N[C@@H](Cc1ccccc1)C(=O)N[C@@H](Cc1cnc[nH]1)C(=O)N[C@@H](CC(C)C)C(=O)N[C@@H](CC(C)C)C(=O)N[C@@H](CCCNC(=N)N)C(=O)N[C@H](C(=O)N[C@@H](CC(C)C)C(=O)N[C@@H](CC(C)C)C(=O)N[C@@H](CCC(=O)O)C(=O)N[C@@H](CC(C)C)C(=O)N[C@@H](C)C(=O)N[C@@H](CCCNC(=N)N)C(=O)N[C@H](C(=O)N[C@@H](CCC(N)=O)C(=O)N[C@@H](CO)C(=O)N[C@@H](CCC(N)=O)C(=O)N[C@@H](CCCNC(=N)N)C(=O)N[C@@H](CCC(=O)O)C(=O)N[C@@H](CCCNC(=N)N)C(=O)N[C@@H](C)C(=O)N[C@@H](CCC(=O)O)C(=O)N[C@@H](CCC(N)=O)C(=O)N[C@@H](CC(N)=O)C(=O)N[C@@H](CCCNC(=N)N)C(=O)N[C@H](C(=O)N[C@H](C(=O)N[C@@H](Cc1ccccc1)C(=O)N[C@@H](CC(=O)O)C(=O)N[C@@H](CO)C(=O)N[C@H](C(N)=O)C(C)C)[C@@H](C)CC)[C@@H](C)CC)[C@@H](C)O)[C@@H](C)O)[C@@H](C)O | – | · | – | · | · | ·
COc1ccc(CNC(=O)CCNC(=O)C2CCN(S(=O)(=O)c3ccc(OC)cc3)CC2)cc1 | · | · | · | – | – | ?
CC(C)Cn1c(=O)c(C(=O)N/N=C/c2cccc(F)c2)c(O)c2ccccc21 | – | – | – | 0.33µM | 2.9µM | –
CN(C)CCN(C(=O)C1CCCCC1)c1nc2cc3c(cc2s1)OCCO3 | · | · | · | 9.2µM | – | ?
CCCC[C@@H]1C[C@H]1C(NC(=O)c1cccs1)c1ccc(-c2ccccc2)cc1 (some centres not stated) | – | · | – | · | · | ·
O=C(COC(=O)c1cccc(OC(F)F)c1)Nc1cc(S(=O)(=O)N2CCCC2)ccc1Cl | · | · | · | ? | ? | –
SMILES | RORgamma inh | ELG1 DNA repair | Gal4-VP16 FLuc | DT40 TDP1 no CPT | DT40 TDP1 CPT | IL-1B inflam inh
CCOc1cc(/C=C2/C(=O)ON=C2C)ccc1OCc1ccccc1F | ? | ? | ? | ? | ? | -100.1
CC(C)CNC(=S)N(CCCN(C)C)Cc1cc2cc3c(cc2[nH]c1=O)OCCO3 | – | – | – | – | – | ?
S=c1[nH]nc(C2CCCCC2)n1/N=C/c1cccc(Br)c1 | 2µM | – | – | – | – | –
CCCCc1nnc(NC(=O)c2oc3ccc(OC)cc3c2C)s1 | · | ? | · | ? | ? | –
CC(C)Cc1nc2oc3c(NCC(C)O)ncnc3c2c2c1CCCC2 (configuration not stated) | – | 15µM | – | 15µM | ? | –
COc1ccccc1Nc1nc(Cl)c(C=O)s1 | – | – | – | ? | ? | -53
COc1ccc(CC(=O)N2CCCc3ccccc32)cc1OC | ? | ? | – | ? | – | –
O=C(CCC1N=C2c3ccccc3N=C(SCc3ccc(F)cc3)N2C1=O)NC1CCCCC1 (configuration not stated) | · | · | · | 10µM | 21µM | ·
O=C(CN1C(=O)S/C(=C\c2cccc(Cl)c2)C1=O)NC1C=CS(=O)(=O)C1 (configuration not stated) | 7.9µM | – | – | – | ? | -67
CC(=O)c1ccc(NC2=C(N3CCOCC3)C(=O)c3ccccc3C2=O)cc1 | – | ? | – | 21µM | 23µM | -76
C[Si](C)(C/C=C/CC[C@H](O)C1=CCCCC1=O)c1ccccc1 | – | · | – | · | · | ·
O=C(Nc1ccccc1)c1ccc(S(=O)(=O)Nc2cccc(O)c2)cc1 | ? | – | ? | ? | ? | –
O=C(COc1ccc(Cl)cc1)NNC(=S)NCc1ccccc1 | 1.1µM | ? | 5.6µM | ? | ? | –
O=C(C1CCCCC1)N(Cc1nc2sc3c(c2c(=O)[nH]1)CCCC3)Cc1cccs1 | 11.2µM | ? | ? | 13µM | ? | –
COc1ccc(NC(=O)c2cc(S(=O)(=O)N3CCCC(C)C3)cn2C)c(OC)c1 (configuration not stated) | · | · | · | – | – | ·
CCOc1ccc2oc(C(=O)OCC(=O)NC3CCCC3)c(C)c2c1 | · | ? | · | – | ? | –
COc1ccc(C)cc1/C=C/C(=O)N1CCN(S(=O)(=O)c2cccs2)CC1 | · | · | · | ? | 21µM | –
N/C(Cc1ccccc1)=N\OC(=O)c1cccc2ccccc12 | – | ? | 8.9µM | ? | ? | –
Cc1ccc(C(=O)NCC(c2ccc3c(c2)OCO3)N2CCN(c3ccc(F)cc3)CC2)cc1 (configuration not stated) | · | · | · | 1.46µM | 2.91µM | ·
O=C(Nc1nnc(-c2ccc3c(c2)CCCC3)o1)c1ccc(Cl)cc1Cl | 1.6µM | – | 1.6µM | ? | 13µM | –
CC[C@H](C)[C@H]1CNC(=O)C(=O)N1CC1CCN(CCCc2ccc(OC)c(OC)c2)CC1 | · | · | · | – | – | –
CO[C@@H]1COC(=O)CC=C[C@@H](C)[C@@H]2C=C[C@H](O)[C@@H](COC(=O)C/C=C\[C@H]1C)O2 | –[10 µM] | · | –[10 µM] | · | · | ·
Cc1ccc(NC(=O)c2cccnc2)c([N+](=O)[O-])c1 | –[1.91 µM] | – | – | 18µM | 18µM | ?
O=C(COc1ccc(F)cc1)Nc1ccc(Cl)c(-c2nc3ccccc3[nH]2)c1 | · | · | · | 21µM | ? | ·
Cc1cc(C)nc(SCC(=O)NN=C2CCCC2)n1 | – | – | – | 21µM | ? | –
C[C@@H]1CC2[C@@H]3C[C@H](F)C4=CC(=O)C(Cl)=C[C@]4(C)[C@@]3(F)[C@H](O)C[C@]2(C)[C@@]1(O)C(=O)CO (some centres not stated) | – | · | – | · | · | ·
CCOc1ccc(-n2nnnc2SCC(=O)NNC(=O)c2ccco2)cc1 | – | – | – | ? | 16µM | –
